Data from PubChem BioAssay AID1347084 (National Center for Advancing Translational Sciences (NCATS), 2019).
“And” between values parts separate entries of the source, which are not always exact repeats. Equal values may be shown once. Records with an inconclusive call do not appear. The source made the active and inactive calls. Calls come from the whole dose curve.

Assay: qHTS for Inhibitors of the Functional Ribonucleoprotein Complex (vRNP) of Lymphocytic Choriomeningitis Arenaviruses (LCMV): LCMV Confirmatory Screen - GLuc reporter signal
Conditions: LCMV minigenome vRNP, Gaussia luciferase reporter; series mostly up to 53.9 µM; activity change, negative = inhibition: at the top concentration

SMILES | activity change, negative = inhibition | Potency
CCCCC/C(C=O)=C\c1ccccc1 | -14.3% (inactive) | –
Cc1ccccc1-n1c(Cn2nc(-c3cccc(O)c3)c3c(N)ncnc32)nc2cccc(C)c2c1=O | – | 30.6 µM (active)
CCN(CC)C(=O)N[C@@H]1C=C2c3cccc4[nH]cc(c34)C[C@@H]2N(C)C1 | -19.4% (inactive) | –
CCOC(=O)OCC/C(SC(=O)OCC)=C(\C)N(C=O)Cc1cnc(C)nc1N | -12.6% (inactive) | –
CCc1cncnc1N1CCN(Cc2nc3ccc(C(F)(F)F)cc3[nH]2)CC1 | – | 4.44 µM (active)
CC[C@@H](C(=O)O)[C@@H]1O[C@@H]([C@@H](C)[C@H](O)[C@H](C)C(=O)[C@H](CC)[C@H]2O[C@]3(C=C[C@@H](O)[C@]4(CC[C@@](C)([C@H]5CC[C@](O)(CC)[C@H](C)O5)O4)O3)[C@H](C)C[C@@H]2C)[C@@H](C)C[C@@H]1C | – | 0.0627 µM (active)
Cc1ccc2c(c1)C1CN(C)CCC1N2 (configuration not stated) | -10.8% [at 19.4 µM] (inactive) | –
CCn1c(-c2nonc2N)nc2cnc(Oc3cccc(NC(=O)c4ccc(OCCN5CCOCC5)cc4)c3)cc21 | – | 4.32 µM (active)
Cc1cc2c(C(C)C)c(O)c(O)c(C=O)c2c(O)c1-c1c(C)cc2c(C(C)C)c(O)c(O)c(C=O)c2c1O | – | 6.11 µM (active)
COc1cccc(-c2ccc(NC(=O)C3=C(C(=O)O)CCC3)c(F)c2)c1 | – | 3.85 µM (active)
Cc1cc(N)c2ccccc2[n+]1CCCCCCCCCC[n+]1c(C)cc(N)c2ccccc21 | – | 1.09 µM (active)
O=C(Nc1ccccc1)Nc1ccc(-c2ccc(C(=O)[C@H]3CCC[C@H]3C(=O)O)cc2)cc1 | -16.6% (inactive) | –
CN1CCN(C2=Nc3cc(Cl)ccc3Nc3ccccc32)CC1 | – | 30.6 µM (active)
C=C1CC[C@@H]2[C@](C)(CO)[C@H](O)CC[C@@]2(C)[C@@H]1/C=C/C1=CCOC1=O | – | 21.7 µM (active)
COc1ccc(Cc2nccc3cc(OC)c(OC)cc23)cc1OC | – | 1.93 µM (active) and 3.43 µM (active)
CCC(C)c1nccnc1OC (configuration not stated) | -25.6% [at 110 µM] (inactive) | –
Cc1cccc(-c2[nH]c(C(C)(C)C)nc2-c2ccc3c(c2)OCO3)n1 | – | 3.43 µM (active)
Clc1nccc2c1ccc1ccccc12 | -21.7% (inactive) | –
CC1=C(C)C(=O)C(CCCCC#CCCCC#CCO)=C(C)C1=O | – | 19.3 µM (active)
Oc1cc(Cl)ccc1Oc1ccc(Cl)cc1Cl | – | 22.2 µM (active)
CC(C)=CCC/C(C)=C/CC/C(C)=C/CC[C@]1(C)CCc2c(C)c(O)c(C)c(C)c2O1 | -18.6% [at 6 µM] (inactive) | –
CCC1OC2(C)C(O)C(/C=C/C=C/C=C/c3oc(=O)cc(OC)c3C)OC1(C)C2OC(C)=O (configuration not stated) | – | 0.109 µM (active)
CC[C@@]1([C@@H]2O[C@@H]([C@H]3O[C@@](O)(CO)[C@H](C)C[C@H]3C)C[C@H]2C)CC[C@H]([C@]2(C)CC[C@]3(C[C@H](O)[C@@H](C)[C@@H]([C@@H](C)[C@@H](OC)[C@H](C)C(=O)O)O3)O2)O1 | – | 0.168 µM (active)
CCCCCN=C(N)N/N=C/c1c[nH]c2ccc(OC)cc12 | – | 9.68 µM (active)
CNCCCC1c2ccccc2C=Cc2ccccc21 | – | 30.6 µM (active)
COC(=O)c1nc(Cl)c(Cl)nc1N | – | 1.72 µM (active)
CC(C)(C)C1CCC(CC2=C(O)c3ccccc3C(=O)C2=O)CC1 (configuration not stated) | – | 6.11 µM (active)
